Source: PubChem BioAssay (NCI)
The panel holds about 83,000 compounds, 20% with a hit somewhere; the sample as a whole holds those more often.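 The test compound was applied at a single concentration to cells in 96-well plates for 48 hours, and percent growth was recorded.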 A number with no mark means an inactive call. Calls of active or inactive are those of the source. The calls were made as follows: active = growth percent below 10; inactive = the rest.

Tested on: HOP-92 NSCLC
Experiment: NCI-60 one-dose screen, 48 h (100 = growth as untreated, 0 = no growth, -100 = all killed)
Settings: 10 µM unless noted

Compound | growth
COc1cccc(/C=C2\Oc3cc(OCCN4CCCC4)ccc3C2=O)c1 | 69.6%
COc1ccc(-c2nc3ccc(-c4nc5ccc(N6CCN(c7ccncc7)CC6)cc5[nH]4)cc3[nH]2)cc1OC | 57.8%
Cc1ccc(C2=NN3C(C2)c2cc(Br)ccc2OC32CCN(Cc3ccccc3)CC2)o1 (centres undefined) | 80%
COc1cc2c(cc1-c1c(C)noc1C)ncc1nc(-c3ccccn3)n([C@H](C)COC(F)F)c12 | 26.7%
Cc1oc(-c2ccc(Cl)cc2Cl)cc1C(=O)Nc1nccs1 | 110%
COc1ccc2c(c1)c(-c1nonc1-c1cn(C)c3ccccc13)cn2C | 47.8%
COC(=O)c1ccc(NC(=O)c2ccc(-c3cccc([N+](=O)[O-])c3)o2)cc1 | 94.6%
COc1cccc(C2=NN3C(C2)c2cc(Br)cc(OC)c2OC32CCN(Cc3ccccc3)CC2)c1 (centres undefined) | 111%
O=C1c2cc3c(cc2-c2c1c1cc(F)c(F)cc1c(=O)n2CCCn1ccnc1)OCO3 | -7.1% (active)
Cc1ccc2c(C(C[N+](=O)[O-])c3ccccc3F)c(-c3ccccc3)[nH]c2c1 (centres undefined) | 45.8%
Cc1ccccc1COc1ccc(-c2onc(C)c2-c2ccc(Cl)cc2)cc1 | 72.6%
COC[C@H](C)n1c(C2CCOCC2)nc2cnc3cc(-c4c(C)noc4C)c(OC)cc3c21 | 37.1%
C#CCOc1ccc2ncnc(NCc3cccc(NC(=O)CCl)c3)c2c1 | 54.4% [8.25 µM]
COc1cc(-c2nn(C)nc2-c2cc3ccccc3s2)cc(OC)c1OC | 64.9%
O=C1NC(=S)N[C@H]1CC(=O)n1cnc2ccccc21 | 96.1%
O=S(=O)(Nc1ccc(I)cc1F)c1ccc(-c2cnc(C3CC3)o2)cc1 | 62.1%
CC[C@@H](C(=O)[C@@H](C)[C@@H](O)[C@H](C)[C@@H]1O[C@@H]([C@@H](CC)C(=O)O)CC[C@@H]1C)[C@H]1OC2(C=C[C@@H](O)[C@]3(CC[C@@](C)([C@H]4CC[C@](O)(CC)[C@H](C)O4)O3)O2)[C@H](C)C[C@@H]1C (some centres undefined) | -14.8% (active)
CCOC(=O)c1csc(NC(=O)COc2cccc(/C=C3\CSc4ccccc4C3=O)c2)n1 | -79.1% (active)
CN1CCN(c2ccc3nc(-c4ccc(OCCCCN5CCN(CCCCN6C(=O)c7cccc8cccc(c78)C6=O)CC5)cc4)[nH]c3c2)CC1 | -54.4% (active)
Cc1ncc(C(=O)Nc2ccc(CN3CCN(C)CC3)c(C(F)(F)F)c2)cc1C#Cc1cnc2cccnn12 | -4.77% (active)

Compound | growth
Cc1nc2c3c(-c4ccccc4)c(-c4ccccc4)oc3ncn2n1 | 81.7%
O=C(N/N=C/c1ccccc1O)c1ccccc1Nc1ccnc(C(F)(F)F)c1 | 7.01% (active)
COC(=O)[C@]12CCC(C)(C)C[C@H]1[C@H]1C(=O)C[C@@H]3[C@@]4(C)c5c([nH]c6ccccc6c5=O)C(C)(C)[C@@H]4CC[C@@]3(C)[C@]1(C)CC2 | 85.8%
COc1ccc(-c2n[nH]nc2-c2csc3ccccc23)cc1OC | 41.6%
O=C1c2ccccc2C(=O)c2c(N=Nc3[nH]c(=S)[nH]c3O)cccc21 | 19.8%
Cn1c(NCCc2ccc(O)c(O)c2)nc2c1c(=O)n(Cc1ccc(Br)cc1)c(=O)n2C | 61.1%
Cc1ccc(/C=C2\SC(=S)N(CC(=O)NCCCN3CCOCC3)C2=O)cc1 | 91.5%
Cc1ccc(C2Oc3ccccc3C3CC(c4cccs4)=NN32)cc1 (centres undefined) | 81.7%
C=CC(=O)Nc1cccc(-c2nc(SC)nc(NCCc3ccc(OC)c(OC)c3)c2C#N)c1 | 62.2%
Cc1nc(/N=C(\N)NC(=O)Nc2cccc([N+](=O)[O-])c2)sc1C | 84.1%
COc1ccc(-n2nc(C)c3c(Nc4ccc(NC(=O)Nc5ccc(Cl)c(C(F)(F)F)c5)cc4)ncnc32)cc1 | -18.9% (active)
O=C(/C=C/c1cccc([N+](=O)[O-])c1)c1ccc(O)c(CN2CCN(c3cc4c(cc3F)c(=O)c(C(=O)O)cn4C3CC3)CC2)c1 | 59%
CCC([N+](=O)[O-])S(=O)(=O)c1ccc(C)cc1 (centres undefined) | 87.9%
Cc1cn2c(/C=C3/C(=O)Nc4c3ccc3ccccc43)c(C(F)(F)F)nc2s1 | 20.8%
O=C1c2cc3c(cc2-c2c1c1ccc(F)cc1c(=O)n2C[C@H](O)[C@@H](O)[C@H](O)CO)OCO3 | 6.56% (active)
O=C(Nc1cccc2[nH]c(C(F)(F)F)nc12)c1ccc(-n2cnnn2)cc1 | 82.5%
Fc1ccc(CNc2cccc3[nH]c(C(F)(F)F)nc23)cc1 | -9.4% (active)
O=C1c2cc3c(cc2-c2c1c1ccc(F)cc1c(=O)n2CCCNCCO)OCO3 | 2.28% (active)
N#CN1CC[C@H](C(=O)Nc2cc3cc(C(N)=O)ccc3cn2)C1 | -6.94% (active)
